Source: PubChem BioAssay
SW480 rerep: A quantitative high throughput screen for small molecules that induce DNA re-replication in SW480 colon adenocarcinoma cells; SW480 DNA re-replication, Hoechst DNA content imaging, 48 h; Potency, µM (doses to about 46.1 µM), actives largely listed as activators; 1.8% of 340,000 active; AID 624297, 2012; note: nearly all actives have a fitted effect of over 55% in size
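Treated cells incubate 48 hr (37 C, 5% CO2), are stained 40 min with Hoechst, and nuclear fluorescence is enumerated; a rise in nuclei with high DNA signal marks re-replication.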
KB-V1 MDR tox: qHTS assay for MDR1-selective chemotherapeutics: Primary screen using the drug-selected MDR subline cells KB-V1; KB-V1 MDR cells viability, CellTiter-Glo, 72 h; Potency, µM (titrated, usually from 46.1 µM), usual class: cytotoxic; 3.4% of 400,000 active; AID 1347076, 2019; note: nearly all actives have a fitted effect of over 60% in size
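Cells of the MDR subline KB-V1 are plated, dosed with compound at multiple concentrations, and incubated 72 h at 37 degrees C; CellTiter-Glo is then added and luminescence read after 10 min.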
HT1080-NT tox: qHTS for induction of synthetic lethality in tumor cells producing 2HG: qHTS for the HT-1080-NT fibrosarcoma cell line; HT-1080-NT fibrosarcoma viability, CellTiter-Glo ATP luminescence, 48 h; Potency, µM (series often up to 46.1 µM), usual class: cytotoxic; 1.6% of 360,000 active; AID 686970, 2013;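 note: NT is the 2HG producing partner of a matched IDH1 knockdown line; nearly all actives have a fitted effect of over 55% in size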
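Fibrosarcoma NT cells, 750 per well in 5% FBS RPMI, were exposed to compound for 48 hours. Viability: CellTiter-Glo luminescence.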
HT1080 IDH1KD tx: qHTS for induction of synthetic lethality in tumor cells producing 2HG: qHTS for the HT-1080-IDH1KD cell line. HT-1080 IDH1 knockdown viability, ATP luminescence, 48 h. Potency, µM (doses to about 46.1 µM), actives largely listed as cytotoxic. 2% of 360,000 active. AID 686971, 2013
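Knockdown cells (IDH1KD HT-1080) received compounds 2 h after plating at 750 cells/well and were kept 48 h at 37 °C in 5% FBS RPMI. A CellTiter-Glo luminescence read gave % activity for curve fitting.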
KB-3-1 tox: qHTS assay for MDR1-selective chemotherapeutics: Primary screen using the parental adenocarcinoma cell KB-3-1 | KB-3-1 viability, CellTiter-Glo ATP luminescence, 72 h | Potency, µM (highest dose often 46.1 µM), most hits filed as cytotoxic | 1.4% of 400,000 active | AID 1347075, 2019; note: nearly all actives have a fitted effect of over 60% in size
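Using CellTiter-Glo luminescence, growth of non-resistant KB-3-1 adenocarcinoma cells is assessed 72 h after pin-tool compound addition at 37 °C. Normalized responses across the concentration series yield fitted curves.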
MCF10A rerep: A quantitative high throughput screen for small molecules that induce DNA re-replication in MCF 10a normal breast cells; MCF 10A DNA re-replication, Hoechst nuclear intensity, 48 h; Potency, µM (top dose mostly 46.1 µM), hits mostly activators; 2.9% of 350,000 active; AID 624296, 2012; note: nearly all actives have a fitted effect of over 50% in size
Hits are given with their value; n = inactive; u = inconclusive; x = not tested or not shown; ! = not active in a repeat; [ ] = dose if it differs, or a comment. A selection: hits, their analogues and other compounds. The true share with any hit is near 7.9%. Calls come from the whole dose curve; as a rule, active = well fitted curve in the direction sought with a large enough effect; inconclusive = small, poorly fitted or top-dose-only effect, or another doubt; inactive = no such curve, though single readings can be large; an effect the other way counts as inactive or inconclusive.

SMILES	SW480 rerep	KB-V1 MDR tox	HT1080-NT tox	HT1080 IDH1KD tx	KB-3-1 tox	MCF10A rerep
COc1ccc2c(CNCCc3ccccc3OC)c(C(=O)O)n(Cc3ccc(F)cc3Cl)c2c1	x	n	x	x	21µM	x
NC(=O)CSc1nc2c(c(=O)n1-c1ccccc1)C1(CCCCC1)Cc1ccccc1-2	n	u	u	13µM	u	u
O=C(CSc1nnc(Cc2cccs2)n1-c1ccccc1)Nc1ccc2c(c1)OCCO2	n	n	n	n	n	n
Cc1cccc(-n2c(SCc3cc(=O)n4ccsc4n3)nc3ccccc32)c1	u	13µM	n	n	u	n
CCOc1ccccc1NC(=O)c1nc(S(=O)(=O)Cc2cccc(C)c2)ncc1Cl	3.26µM	u	n	n	5.17µM!	u
CC(C)c1ccc(/C=C/c2[nH]c(=O)[nH]c(=O)c2[N+](=O)[O-])cc1	n	n	n	u	n	18µM
O=C(NC(NNc1ccc([N+](=O)[O-])cc1)(C(F)(F)F)C(F)(F)F)c1ccc(Cl)cc1	n	n	n	u	n	14.6µM
O=C(NCc1ccc(F)cc1)C1CCCN1S(=O)(=O)c1cccc2nsnc12 (stereo not given)	n	n	n	n	n	n
CSc1ccccc1NC(=O)CN(C)C(=O)COc1cccc2cccnc12	5.8µM	n	n	n	n	u
COc1ccc(C(CCNCc2ccc(F)cc2)c2ccc(F)cc2)cc1 (stereo not given)	x	u	u	23µM	u	5.2µM
COc1ccccc1N1CCN(C(=O)c2ccc3nc(-c4ccco4)c(-c4ccco4)nc3c2)CC1	u	23µM	u	u	u	23µM
Cc1ccc(-c2nnc(NC(=O)c3ccco3)s2)cc1	n	n	n	n	n	n
Cc1ccc(C)c(S(=O)(=O)N(C)Cc2cccs2)c1	n	n	n	n	n	n
CCOc1ccc(S(=O)(=O)N/N=C(\C)c2ccc3c(c2)OCO3)cc1	n	n	n	n	n	n
CCOC(=O)[C@]12CCCC=C1N(Cc1cccc3ccccc13)C(=O)[C@H](CC(=O)NCc1cccc3ccccc13)C2	x	u	n	n	n	x
O=C(NN=C1CCCC1)c1n[nH]c2c1CCCC2	u	n	u	u	n	u
C/C(=N\NC(=O)c1n[nH]c2c1CCC2)c1ccco1	n	u	n	n	n	n
COc1ccccc1C(=O)Nc1ccc(S(=O)(=O)N2CCc3ccccc32)cc1	u	u	n	n	n	n
CCCNCC(=O)Nc1cccc(S(=O)(=O)NC2=NCCCCC2)c1	n	n	n	n	n	n
COc1ccc(CN(C)CC(O)COc2ccc(-c3ccccc3)cc2)cc1OC (stereo not given)	u	n	u	20.6µM	u	u
Cc1ccc(-n2c(Cc3cccn3C)nnc2SCC(=O)NCc2ccc3c(c2)OCO3)cc1	n	15µM	n	n	u	n
Cc1cc(C)n(-c2nc(NCCCN(C)C)c3c4c(sc3n2)CCCC4)n1	u	u	14.6µM	u	u	u
CC(C)C(=O)Nc1cccc(C(=O)OCC(=O)c2ccc(Cl)cc2Cl)c1	n	15µM	n	n	n	n
CC1CCCCN1C(=O)COC(=O)c1cc([N+](=O)[O-])ccc1N (stereo not given)	n	16.4µM	n	n	n	n
CCn1c(CN2CCCCC2)nc2cc(NC(=O)COc3cc(C)ccc3C(C)C)ccc21	x	n	x	x	u	x
SMILES	SW480 rerep	KB-V1 MDR tox	HT1080-NT tox	HT1080 IDH1KD tx	KB-3-1 tox	MCF10A rerep
COc1ccc(CNC(=O)Cn2cnc3c(OCc4ccccc4)ncnc32)cc1	n	n	n	n	n	n
CCCCn1c(NC(=O)c2ccccc2)nc2ccccc21	n	u	u	n	n	u
O=C(CNC(=O)c1ccccc1)N/N=C/c1cc(Br)ccc1O	u	u	u	16µM	u	n
CC(C)C[C@H](NC(=O)c1nc[nH]c1C(=O)NC1CCN(C(=O)OC(C)(C)C)CC1)C(=O)OC(C)(C)C	n	n	u	u	u	13µM
CN(C)CC(O)COc1cccc(OCC(O)CN(C)C)c1 (stereo not given)	n	n	n	n	n	n
CCN(C(=O)COC(=O)/C=C/c1c(C)nn(Cc2ccc(C)cc2)c1C)C1CCS(=O)(=O)C1 (stereo not given)	16.4µM	n	n	n	n	n[9.22 µM]
CCN1CCN(c2ccc(S(=O)(=O)N3CCCCC3)cc2NC(=O)c2ccc(F)cc2)CC1	u	n	n	n	n	7.3µM
O=C(Nc1nc(-c2ccccc2)cs1)C1CCCN(S(=O)(=O)c2cccc([N+](=O)[O-])c2)C1 (stereo not given)	n	n	n	n	n	n
O=c1c2cccnc2[nH]c(=S)n1CCCN1CCN(c2ccc(F)cc2)CC1	n	n	n	n	u	n
CN(CC(=O)Nc1ccccc1Oc1ccccc1)Cc1ccccc1F	n	u	n	n	n	8.2µM
CCOC(=O)c1sc(NC(=O)CSc2nc(C)cc(C)c2C#N)c(C#N)c1C	n	n	n	n	n	2µM
Cc1ccc(S(=O)(=O)Nc2cc(C)cn(Cc3ccccc3)c2=O)cc1	u	u	n	n	u	n
CCCN1CNC(=S)N(c2ccccc2OC)C1	n	n	n	n	n	n
CCN1CCN(CCC(=O)Nc2ccc(Br)c(C)c2)CC1	u	n	n	n	n	u
CCCN(CCC)C(=O)CSc1nc2ccccc2c(=O)n1C1CCCC1	n	7.3µM	n	u	n	u
CS(=O)(=O)N(CC(=O)Nc1ccc(S(=O)(=O)N2CCOCC2)cc1)c1cccc(F)c1	23µM	n	n	n	n	u
O=C(Nc1ccc(C(=O)OC[C@@H]2CCCN3CCCC[C@H]23)cc1)c1cccc(Br)c1	n	n	n	n	n	23µM
CCN(CC)C(=S)NC(=O)c1ccc(Cl)cc1Cl	n	n	7.08µM	3.55µM	n	n
COc1ccc(N(C(=O)c2cnccn2)C(C(=O)NC2CCCCC2)c2ccc(Cl)cc2)cc1 (stereo not given)	n	n	n	n	n	n
O=C1NC(=Nc2ccccc2Cl)S/C1=C\c1ccc(C(=O)O)cc1	u	n	n	n	n	n
N=c1c(S(=O)(=O)c2ccc(F)cc2)cc2c(=O)n3ccccc3nc2n1CC1CCCO1 (stereo not given)	18µM	n	n	n	n	16µM
CCC(NC(=O)CCl)c1ccc(C)cc1 (stereo not given)	n	u	u	u	20.6µM	n
